# PubChem BioAssay (EPA / NIEHS)
# Where “and” joins values, the source holds several entries; their conditions need not be identical. Identical values can stand only once. Results filed as inconclusive are left out. The source holds several records for some structures; these can differ, active in one and inactive in another. Calls of active or inactive are those of the source. Rule for the calls: active = hit-call score of the fitted dose curve at least 0.9, where 1 is the maximum; inconclusive = response in the unintended direction; inactive = score below 0.9.
# Assays:
# [1] = ATG_XTT_Cytotoxicity: Cytotoxicity Assessment in the Attagene TRANS-FACTORIAL HepG2 Assay (AID 2283584);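 for AC50: cells exposed to compound for 24 h before reading; active means loss of viability signal versus DMSO baseline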
# Summary of the method: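 Viability endpoint from XTT after 24 h chemical exposure of reporter-transfected human HepG2 liver cells; signal loss fitted relative to DMSO negative control.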
# [2] = target: Cellular tumor antigen p53 (Homo sapiens) (UniProt P04637); test: TOX21_p53_BLA_p2_ratio: Tox21 HCT-116 p53 Agonism Beta-lactamase Assay, Ratio, Phase 2 (AID 2283592)
# Chain of Cellular tumor antigen p53 (Homo sapiens) (P04637 whole entry, looked up): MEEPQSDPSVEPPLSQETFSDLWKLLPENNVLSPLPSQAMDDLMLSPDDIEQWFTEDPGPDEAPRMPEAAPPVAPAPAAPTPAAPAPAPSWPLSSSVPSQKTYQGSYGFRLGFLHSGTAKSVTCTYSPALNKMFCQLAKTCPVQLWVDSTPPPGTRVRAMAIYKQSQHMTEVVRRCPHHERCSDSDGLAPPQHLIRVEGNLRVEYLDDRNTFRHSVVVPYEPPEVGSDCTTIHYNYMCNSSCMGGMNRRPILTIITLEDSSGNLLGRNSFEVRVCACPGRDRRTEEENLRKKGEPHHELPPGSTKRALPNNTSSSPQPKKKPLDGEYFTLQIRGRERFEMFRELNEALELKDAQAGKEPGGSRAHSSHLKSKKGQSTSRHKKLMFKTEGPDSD
# Summary of the method: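 Gain-of-signal p53 agonism was scored from the beta-lactamase FRET ratio (460/530 nm, 405 nm excitation) in HCT116 cells treated 16 h at 37C, 5% CO2, with DMSO serving as negative control and baseline.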
# [3] = TOX21_p53_BLA_p3_viability: Viability Assessment in the Tox21 HCT-116 p53 Agonism Beta-lactamase Assay, Phase 3 (AID 2283593);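 note: cells exposed to compound for 16 h before reading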
# Summary of the method: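 HCT116 cells, 4000/well, dosed 5 h after plating by pin transfer (217-fold dilution from DMSO stock) and incubated 16 h at 37C, 5% CO2. Viability read as ATP luminescence with CellTiter-Glo after 30 min at room temperature.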
# [4] = target: Cellular tumor antigen p53 (Homo sapiens) (UniProt P04637); test: TOX21_p53_BLA_p3_ratio: Tox21 HCT-116 p53 Agonism Beta-lactamase Assay, Ratio, Phase 3 (AID 2283596)
# Summary of the method: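 HCT116 p53-bla cells (4000/well) given compound in DMSO (217-fold dilution) after 5 h, incubated 16 h at 37C. CCF4-AM substrate 2 h at room temperature; 460/530 nm emission ratio, gain fitted against DMSO.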
# [5] = TOX21_p53_BLA_p4_viability: Viability Assessment in the Tox21 HCT-116 p53 Agonism Beta-lactamase Assay, Phase 4 (AID 2283597);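 note: hits lower the luminescence signal meaning cytotoxicity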
# Summary of the method: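 Following a 16 h exposure at 37C, the treated HCT116 wells were first read for the FRET ratio. They were then lysed with CellTiter-Glo, and ATP luminescence was recorded after 30 min at room temperature.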
# [6] = TOX21_p53_BLA_p2_viability: Viability Assessment in the Tox21 HCT-116 p53 Agonism Beta-lactamase Assay, Phase 2 (AID 2283591);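 note: compound exposure lasted 16 h at 37 °C; actives lower the ATP signal meaning cytotoxicity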
# Summary of the method: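 HCT116 p53-bla cells, 4000/well, dosed after 5 h plating (217-fold dilution of DMSO stocks) and incubated 16 h at 37C. Viability taken as cellular ATP by CellTiter-Glo luminescence after 30 min RT; signal loss marks cytotoxicity.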
smiles,measurement,setting,value
O=C(O)C1=NN(c2ccc(S(=O)(=O)O)cc2)C(=O)C1,outcome,[1],inactive
same,outcome,[2],inactive
CCCCC/C=C\C=C\C(=O)OCC,outcome,[1],inactive
same,AC50,[2],75.6 µM (active)
same,AC50,[3],49.1 µM (active)
CC1COC(=O)O1 (configuration not stated),outcome,[1],inactive
same,outcome,[2],inactive
same,outcome,[3],inactive
same,outcome,[4],inactive
O=S1(=O)CC=CC1,outcome,[1],inactive
same,outcome,[2],inactive
same,outcome,[3],inactive
same,outcome,[4],inactive
CCOc1ccc(NC(C)=O)cc1,outcome,[1],inactive
same,outcome,[2],inactive
same,outcome,[3],inactive
same,outcome,[4],inactive
same,outcome,[5],inactive
CN(C)C,outcome,[1],inactive
same,outcome,[2],inactive
same,outcome,[3],inactive
CCC(C)C1CCCCC1=O (configuration not stated),outcome,[1],inactive
same,outcome,[2],inactive
O=C(OCc1ccccc1)c1ccccc1O,outcome,[1],inactive
same,outcome,[2],inactive
same,outcome,[3],inactive
same,outcome,[5],inactive
NC(=O)c1cnccn1,outcome,[1],inactive
same,outcome,[2],inactive
same,outcome,[3],inactive
Cc1cc(O)c2c(c1)C(=O)c1cc(O)cc(O)c1C2=O,outcome,[1],inactive
same,AC50,[2],6.55 µM (active) and 13.2 µM (active)
same,outcome,[3],inactive
OC[C@@H](O)[C@H](O)[C@@H](O)[C@@H](O)CO,outcome,[1],inactive
same,outcome,[2],inactive
same,outcome,[3],inactive
same,outcome,[5],inactive
COc1ccc2[nH]cc(CCNC(C)=O)c2c1,outcome,[1],inactive
same,outcome,[2],inactive
same,outcome,[3],inactive
same,outcome,[4],inactive
same,outcome,[5],inactive
C=CCCCCCCCCC(=O)OCC,outcome,[1],inactive
same,outcome,[2],inactive
same,outcome,[3],inactive
same,outcome,[5],inactive
N=C1N=C(N)c2ccccc21,outcome,[1],inactive
same,AC50,[2],28.4 µM (active)
same,AC50,[3],13.6 µM (active)
same,AC50,[4],27.3 µM (active)
O=S1(=O)CC(Cl)(Cl)C(Cl)(Cl)C1,AC50,[1],26 µM (active)
same,outcome,[2],inactive
same,AC50,[3],24.9 µM (active)
same,AC50,[4],47.6 µM (active)
same,AC50,[5],9.34 µM (active)
CC/C=C\C#N,outcome,[1],inactive
same,outcome,[2],inactive
same,outcome,[4],inactive
CC/C=C\CCOC(=O)C(C)C,outcome,[1],inactive
same,outcome,[2],inactive
same,outcome,[3],inactive
CC(=O)OC/C=C(C)/C=C/C=C(C)/C=C/C1=C(C)CCCC1(C)C,outcome,[1],inactive
same,outcome,[2],inactive
same,outcome,[3],inactive
same,outcome,[5],inactive
CC(C)Cc1ccccc1,outcome,[1],inactive
same,outcome,[2],inactive
same,outcome,[3],inactive
same,outcome,[5],inactive
CCCCCC(=O)O[C@]1(C(C)=O)CC[C@H]2[C@@H]3CCC4=CC(=O)CC[C@]4(C)[C@H]3CC[C@@]21C,outcome,[1],inactive
same,outcome,[2],inactive
same,outcome,[3],inactive
same,outcome,[4],inactive
same,outcome,[5],inactive
CCCCN(CCCC)CCCCCCN(CCCC)CCCC,outcome,[1],inactive
same,outcome,[2],inactive
same,outcome,[3],inactive
CCCCN(CCO)CCO,outcome,[1],inactive
same,outcome,[2],inactive
same,outcome,[3],inactive
same,outcome,[4],inactive
CN(C)c1ccc(C=O)cc1,outcome,[1],inactive
same,outcome,[2],inactive
same,outcome,[3],inactive
same,outcome,[4],inactive
CCOC(=O)C(=O)OCC,outcome,[1],inactive
same,outcome,[2],inactive
same,outcome,[3],inactive
COC(=O)C(C)Oc1ccc(Oc2ncc(C(F)(F)F)cc2Cl)cc1 (configuration not stated),outcome,[1],inactive
same,outcome,[2],inactive
same,outcome,[3],inactive
same,outcome,[4],inactive
same,outcome,[5],inactive
CCOC(=O)C=Cc1ccccc1,outcome,[1],inactive
same,outcome,[2],inactive
same,outcome,[3],inactive
same,outcome,[4],inactive
COc1ccc(C(C)=O)cc1,outcome,[1],inactive
same,outcome,[2],inactive
COc1ccccc1O,outcome,[1],inactive
same,outcome,[2],inactive
same,outcome,[3],inactive
same,outcome,[4],inactive
same,outcome,[5],inactive
CCCCCCC(O)CCOC(C)=O (configuration not stated),outcome,[1],inactive
same,outcome,[2],inactive
same,outcome,[3],inactive
CC(=O)C1C(=O)C=C(C)OC1=O (configuration not stated),outcome,[1],inactive
same,outcome,[2],inactive
same,outcome,[3],inactive
same,outcome,[4],inactive
CC(O)COCC(C)O (configuration not stated),outcome,[1],inactive
same,outcome,[2],inactive
same,outcome,[3],inactive
same,outcome,[4],inactive
same,outcome,[5],inactive
O=[N+]([O-])c1cc(N(CCO)CCO)ccc1NCCO,outcome,[1],inactive
same,outcome,[2],inactive
same,outcome,[3],inactive
same,outcome,[5],inactive
CC/C=C\CCCCO,outcome,[1],inactive
same,outcome,[2],inactive
CC(C)COC(=O)c1ccccc1O,outcome,[1],inactive
same,outcome,[2],inactive
same,outcome,[3],inactive
same,outcome,[4],inactive
C[C@H](CCC(=O)O)[C@H]1CC[C@H]2[C@@H]3CC[C@@H]4C[C@H](O)CC[C@]4(C)[C@H]3CC[C@]12C,outcome,[1],inactive
same,AC50,[2],21.8 µM (active)
same,outcome,[2],inactive
same,AC50,[3],31.4 µM (active) and 30 µM (active)
same,AC50,[4],31.1 µM (active)
same,outcome,[4],inactive
same,AC50,[5],13.5 µM (active)
same,outcome,[5],inactive
CCCCCCCCCCCCN1CCOCC1,outcome,[1],inactive
same,outcome,[2],inactive
same,outcome,[3],inactive
same,outcome,[4],inactive
CC(=O)CC(C)(C)C1CCCCC1,outcome,[1],inactive
same,outcome,[2],inactive
same,outcome,[4],inactive
CC(=O)c1ccc2ccccc2c1,outcome,[1],inactive
same,outcome,[2],inactive
same,outcome,[5],inactive
[Cu+],outcome,[1],inactive
same,outcome,[5],inactive
C=CCOC(=O)/C=C\C(=O)OCC=C,outcome,[6],inactive
same,outcome,[2],inactive
same,outcome,[3],inactive
same,outcome,[4],inactive
CCCCCCCCCOS(=O)(=O)O,outcome,[1],inactive
same,outcome,[2],inactive
same,outcome,[4],inactive
same,outcome,[5],inactive
CCCCCCCC1CCCC1=O (configuration not stated),outcome,[1],inactive
same,outcome,[2],inactive
same,outcome,[4],inactive
C=C(C)C(=O)OCCC(C)OC(=O)C(=C)C (configuration not stated),outcome,[1],inactive
same,outcome,[5],inactive
CC(=O)CCc1ccc(O)cc1,outcome,[1],inactive
same,outcome,[2],inactive
same,outcome,[5],inactive
